D1 PAM: potentiators of human D1 dopamine receptor; potentiation, % at 10 µM; 360,000 compounds, 0.036% hits; P21728; AID 504651; HEK293 TREx D1 cells, calcium flux, dopamine EC20 potentiation; in the data active = potentiation above about 30%
D1 antagonist: antagonists of human D1 dopamine receptor; P21728; HEK293 TREx D1 cells, calcium flux, dopamine EC80; stronger effect = lower value; activity change, negative = inhibition, % at 10 µM; 360,000 compounds, 3.2% hits; AID 504652; in the data active = activity change below about -30%
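Tetracycline-induced HEK293 Trex D1 cells, force-coupled to calcium, dye-loaded; compounds added and read 180 s, then EC80 dopamine added and calcium flux tracked kinetically another 180 s.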
D1 agonist: human D1 receptor agonism; HEK293 T-REx D1 cells, calcium flux, agonist mode; activation, % at 2 µM; 360,000 compounds, 1% hits; AID 504660
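Inducible HEK293 T-REx D1 cells, force-coupled to calcium signalling, were plated at 4000 cells/well with tetracycline and held overnight at 30 C. After no-wash calcium dye loading, compound-evoked calcium rise over 180 s flagged agonists.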
TRHR enhancer: TRH receptor (human) allosteric enhancement; TRHR cells, fluo-8 calcium fluorescence, EC20 TRH enhancement; 360,000 compounds, 0.66% hits; enhancement, % at 2 µM; in the data active = enhancement above about 30%
Target sequence (P34981 whole entry, looked up): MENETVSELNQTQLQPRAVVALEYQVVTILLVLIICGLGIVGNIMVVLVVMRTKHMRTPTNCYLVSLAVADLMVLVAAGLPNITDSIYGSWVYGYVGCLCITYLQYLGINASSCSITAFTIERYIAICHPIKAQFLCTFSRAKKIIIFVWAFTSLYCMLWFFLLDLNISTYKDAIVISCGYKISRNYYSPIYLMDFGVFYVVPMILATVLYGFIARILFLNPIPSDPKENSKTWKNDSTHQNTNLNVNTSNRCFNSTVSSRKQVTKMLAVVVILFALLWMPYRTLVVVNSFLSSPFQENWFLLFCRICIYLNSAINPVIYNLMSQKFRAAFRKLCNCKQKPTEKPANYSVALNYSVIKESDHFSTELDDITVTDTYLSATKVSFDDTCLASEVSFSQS
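TRHR-expressing cells loaded with fluo-8 calcium dye were read kinetically (ex 480/em 530) during compound addition, then stimulated with an EC20 of TRH (10 nM final). Enhancement of the Gq-mediated intracellular calcium response was scored.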
TRHR agonist: agonists of human TRH receptor; activation, % at 2 µM; 360,000 compounds, 0.18% hits; P34981; TRHR cells, calcium flux fluo-8, FDSS agonist mode
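Agonist-mode FDSS calcium read (Ex 480/Em 530, 1 s cycles) in 1536-well TRHR cells with fluo-8 dye, after 10-cycle baseline and 23 nL compound addition; TRH at EC20 (10 nM final) added afterwards for the enhancer phase.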
Hits are given with their value; – = inactive; · = no result shown; ! = not confirmed by another sample. The list is not random: actives were taken first. Their share in the collection is about 4.7%. Cut-off read from the data, not from the text of the source, unless noted: active = activation above about 30%; inactive = the rest.

SMILES	D1 PAM	D1 antagonist	D1 agonist	TRHR enhancer	TRHR agonist
Cc1ccc(NC2=CC(=O)C(=O)c3ccccc32)cc1	–	–	–	–	–
Cc1cccc(N2CCCn3c2nc2c3c(=O)n(CC(=O)OCc3ccccc3)c(=O)n2C)c1	–	-55.1	–	–	–
O=C(Cn1c2ncccc2c(=O)n1-c1ccccc1)Nc1ccc(Cl)cc1C(F)(F)F	–	–	–	–	–
CN(c1cccc(NS(=O)(=O)c2ccccc2)c1)S(C)(=O)=O	–	-37	–	–	–
CCCc1cc(=O)oc2cc(C)c3c(C(C)(C)C)coc3c12	–	–	–	–	–
Cc1ccc(C)c(NC(=O)c2ccccc2NS(=O)(=O)c2cc([N+](=O)[O-])ccc2C)c1	–	-50	–	–	–
CCC(C)[C@H](NC(=O)[C@@H]1CSC2c3ccccc3C(=O)N21)C(=O)NCc1ccco1 (some centres undefined)	–	–	–	–	–
Cn1nnnc1Sc1ncnc2scc(-c3ccc(N)cc3)c12	–	–	–	–	–
Cn1c(=O)n(C)c2cc([N+](=O)[O-])c(N3CCN(C(=O)c4ccc(Cl)cc4)CC3)cc21	–	-56.9	–	–	–
NC(=O)c1ccc(NCC2COc3ccccc3O2)c([N+](=O)[O-])c1 (centres undefined)	–	-37	–	–	–
CC1Cc2cc(S(=O)(=O)NCc3ccc(F)cc3)ccc2N1C(=O)C1CCC1 (centres undefined)	–	–	–	–	–
CNC[C@H](CC1CCCCC1)NC[C@H](Cc1ccccc1)NCCC12CC3CC(CC(C3)C1)C2	–	–	32	–	–
O=C(OCc1ccccc1Cl)c1ccc(-c2nnn(Cc3ccccc3Cl)n2)cc1	–	–	–	–	–
Cc1ccc(OCCNC(=O)c2cccc(S(=O)(=O)NCc3ccccc3)c2)cc1	–	-35	41	–	–
COc1ccc(S(=O)(=O)N(CCc2ccccc2)CC(=O)Nc2cc(C)cc(C)c2)cc1OC	–	-36	–	–	–
O=C(NC1CCCC1)C(c1ccncc1)N(C(=O)Cc1cccs1)c1cccc(F)c1 (centres undefined)	–	-32	–	–	–
CCCCSc1nc(O)c(C2OC(=O)c3c2ccc(OC)c3OC)c(=O)n1-c1ccccc1 (centres undefined)	–	-34	–	31	–
COc1cccc(CNn2c(-c3cccc(C)c3)nc3ccccc3c2=O)c1	–	–	–	37	–
O=S(=O)(c1ccc(Br)cc1)N1CCN(S(=O)(=O)c2ccc3c(c2)OCCO3)CC1	–	–	–	–	–
CSc1ccc(C2NC(=O)c3c(sc4c3CCN(C)C4)N2)cc1 (centres undefined)	·	–	34	–	–
COc1cccc(C(=O)N2CCN(C(=O)C3CC3)CC2)c1	–	–	–	–	–
Cc1cnccc1NC(=O)c1cccs1	–	-40.7	–	–	–
CCn1c(CC(=O)Nc2ccc(F)cc2)nnc1SCC(=O)Nc1nncs1	–	–	–	–	–
O=C(Oc1cc(=O)oc2c1c(=O)n1c3c(cccc23)CC1)c1ccccc1	–	-38	–	–	–
Nc1nc2ccccc2cc1-c1cccs1	–	-60	–	–	–
SMILES	D1 PAM	D1 antagonist	D1 agonist	TRHR enhancer	TRHR agonist
COc1ccc(C(=O)NCCCc2ccccc2)cc1OC	–	–	–	–	–
COCCN1C(=O)/C(=C/c2ccc(OCc3ccc(C(=O)O)cc3)c(OC)c2)SC1=Nc1ccccc1	–	-37	–	–	–
CN1CCC(=C2c3ccccc3C(O)c3ccccc32)CC1 (centres undefined)	–	-79	–	–	–
CC(C)[C@H](NC(=O)C1CCN(S(=O)(=O)c2ccccc2)CC1)C(=O)NCc1ccncc1	–	–	–	–	–
O=[N+]([O-])c1cc(Cl)c(O)c2ncccc12	–	–	–	–	–
COC(CNC(=O)c1ccc(N2CCc3ccccc32)c([N+](=O)[O-])c1)OC	–	-31	–	–	–
Cc1cc(C)c2nc(/N=C(\N)NC(=O)c3ccccc3)nc(C)c2c1	–	–	–	–	–
Cn1cc(CN2CCC(C(=O)Nc3cccc(-c4cccc(F)c4)c3)CC2)cn1	–	–	–	–	–
O=C(NNC(=O)c1ccccc1Cl)c1csc(N2CCOCC2)n1	–	–	–	–	–
Cc1noc(C)c1CSc1ccc(Br)cc1	–	-32.9	–	–	–
N#Cc1ccc(-c2cccs2)nc1SCc1c(F)cccc1Cl	–	–	–	–	–
Cc1cc(C(=O)N/N=C/c2cc(Br)c(Br)o2)n[nH]1	–	–	–	–	–
Cc1ccc(C2C(C(=O)c3ccco3)=C(O)C(=O)N2c2nnc(C)s2)cc1 (centres undefined)	–	–	–	–	–
COc1cccc(CNC(=O)CSC2=Nc3ccccc3C3=NC(C(C)C)C(=O)N23)c1 (centres undefined)	–	–	–	–	–
CCc1ccc(/C=C/C(=O)c2ccc(N3CCOCC3)cc2)cc1	–	–	–	–	–
C[C@H](NC(=O)c1nc[nH]c1C(=O)N[C@H](C)c1ccccc1)C(=O)OCc1ccccc1	–	-33	–	–	–
O=c1cc(-c2ccccc2)nc2c(-c3ccccc3)c(C(F)(F)F)[nH]n12	–	-31	–	–	–
COc1ccccc1N1CCN(CC(O)COCCOc2ccc(Br)cc2)CC1 (centres undefined)	–	-63	–	–	–
Cc1ccccc1-c1noc(C(C)NC(=O)c2ccco2)n1 (centres undefined)	–	-39.9!	–	–	–
CCN(CC(=O)NCc1ccc(F)cc1)C(=O)c1ccc(C(=O)c2ccccc2)cc1	·	–	–	–	–
COc1ccccc1NC(=O)CSc1nc2c(oc3ccccc32)c(=O)n1-c1ccc(C)cc1	–	-39	–	–	–
COc1ccccc1-n1c(/C=C/c2c(C)n(C)c3ccccc23)nc2ccccc2c1=O	–	–	–	–	–
CSc1ccc(C2CC(=O)Nc3c2c(=O)n(C)c(=O)n3C)cc1 (centres undefined)	–	–	–	–	–
CCOc1ccc(NC(=O)CN2C(=O)NC(C)(c3ccc(OC(F)F)cc3)C2=O)cc1 (centres undefined)	–	-42.9	38.0	–	–
CC1=CN2C(=N)/C(=C\c3cn(CCCOc4ccccc4)c4ccccc34)C(=O)N=C2S1	–	–	31	–	–
Cc1cc(C)c(OCCCNCc2ccccc2)c(Br)c1	–	–	37.4	–	–
